# Reference: article PMC5540273 (PLoS ONE, 2017)
# Experiments:
# Details in all cases: concentration: 1 μM, replicates: in singlicate; n = 1
# [1] = test system: TNNI3K
# [2] = test system: T1, TRKA
# T1 construct: gene NTRK1
# [3] = test system: TRKB
# [4] = test system: T2, TRKC
# T2 construct: gene NTRK3
# [5] = test system: TRPM6
# [6] = test system: TSSK1B
# [7] = test system: TSSK3
# [8] = test system: TTK
# [9] = test system: TXK
# [10] = test system: TYK2(JH1domain-catalytic)
# [11] = test system: TYK2(JH2domain-pseudokinase)
# [12] = test system: TYRO3
# [13] = test system: ULK1
# [14] = test system: ULK2
# [15] = test system: ULK3
# [16] = test system: T3, VEGFR2
# T3 construct: gene KDR
# [17] = test system: T4, VPS34
# T4 construct: gene PIK3C3
# [18] = test system: VRK2
# [19] = test system: WEE1
# [20] = test system: WEE2
# 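Note: KINOMEscan kinase panel screen.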
smiles,measurement,setting,value
O=C(Nc1n[nH]c2cc(-c3ccoc3)ccc12)C1CC1 [SB-738481],%Inh,[1],0%
same,%Inh,[2],30%
same,%Inh,[3],25%
same,%Inh,[4],49%
same,%Inh,[5],0%
same,%Inh,[6],0%
same,%Inh,[7],0%
same,%Inh,[8],0%
same,%Inh,[9],20%
same,%Inh,[10],51%
same,%Inh,[11],7%
same,%Inh,[12],0%
same,%Inh,[13],0%
same,%Inh,[14],1%
same,%Inh,[15],10%
same,%Inh,[16],32%
same,%Inh,[17],0%
same,%Inh,[18],0%
same,%Inh,[19],0%
same,%Inh,[20],0%
O=C(NC1CCN(c2ccnc(Nc3ccc(F)cc3)n2)C1)c1cc2ccccc2s1 (centres unmarked) [GSK1379716],%Inh,[1],4%
same,%Inh,[2],10%
same,%Inh,[3],0%
same,%Inh,[4],8%
same,%Inh,[5],22%
same,%Inh,[6],5%
same,%Inh,[7],19%
same,%Inh,[8],17%
same,%Inh,[9],8%
same,%Inh,[10],2%
same,%Inh,[11],31%
same,%Inh,[12],0%
same,%Inh,[13],0%
same,%Inh,[14],1%
same,%Inh,[15],32%
same,%Inh,[16],0%
same,%Inh,[17],38%
same,%Inh,[18],0%
same,%Inh,[19],50%
same,%Inh,[20],0%
C[C@@H]1CC[C@@H](C(=O)Nc2ccccc2)CN1c1cc(-c2ccc3c(N)n[nH]c3c2)nc(N)n1 [GSK2286062],%Inh,[1],0%
same,%Inh,[2],12%
same,%Inh,[3],0%
same,%Inh,[4],13%
same,%Inh,[5],0%
same,%Inh,[6],0%
same,%Inh,[7],0%
same,%Inh,[8],9%
same,%Inh,[9],0%
same,%Inh,[10],15%
same,%Inh,[11],2%
same,%Inh,[12],0%
same,%Inh,[13],8%
same,%Inh,[14],0%
same,%Inh,[15],4%
same,%Inh,[16],0%
same,%Inh,[17],0%
same,%Inh,[18],1%
same,%Inh,[19],0%
same,%Inh,[20],0%
Cc1occc1-c1ncc(OC[C@@H](N)Cc2c[nH]c3ccccc23)cc1-c1ccc2[nH]nc(C)c2c1.O=C(O)C(F)(F)F [GSK682037],%Inh,[1],5%
same,%Inh,[2],33%
same,%Inh,[3],13%
same,%Inh,[4],0%
same,%Inh,[5],0%
same,%Inh,[6],16%
same,%Inh,[7],13%
same,%Inh,[8],22%
same,%Inh,[9],47%
same,%Inh,[10],7%
same,%Inh,[11],0%
same,%Inh,[12],0%
same,%Inh,[13],4%
same,%Inh,[14],0%
same,%Inh,[15],3%
same,%Inh,[16],7%
same,%Inh,[17],3%
same,%Inh,[18],78%
same,%Inh,[19],5%
same,%Inh,[20],8%
COc1ccc(Nc2nccc(N3CCC(NC(=O)Nc4cccc(OC)c4)C3)n2)cc1 (centres unmarked) [GSK1379742],%Inh,[1],0%
same,%Inh,[2],54%
same,%Inh,[3],40%
same,%Inh,[4],76%
same,%Inh,[5],0%
same,%Inh,[6],0%
same,%Inh,[7],18%
same,%Inh,[8],0%
same,%Inh,[9],0%
same,%Inh,[10],24%
same,%Inh,[11],5%
same,%Inh,[12],0%
same,%Inh,[13],0%
same,%Inh,[14],0%
same,%Inh,[15],17%
same,%Inh,[16],17%
same,%Inh,[17],16%
same,%Inh,[18],0%
same,%Inh,[19],52%
same,%Inh,[20],13%
Nc1ncc(-c2ccc3nccc(-c4ccncc4)c3c2)cc1S(=O)(=O)N1CCOCC1 [GSK1627798],%Inh,[1],0%
same,%Inh,[2],90.2%
same,%Inh,[3],90.7%
same,%Inh,[4],74%
same,%Inh,[5],0%
same,%Inh,[6],0%
same,%Inh,[7],0%
same,%Inh,[8],8%
same,%Inh,[9],0%
same,%Inh,[10],0%
same,%Inh,[11],21%
same,%Inh,[12],0%
same,%Inh,[13],0%
same,%Inh,[14],0%
same,%Inh,[15],6%
same,%Inh,[16],0%
same,%Inh,[17],93.3%
same,%Inh,[18],0%
same,%Inh,[19],0%
same,%Inh,[20],3%
O=C(Nc1cccc(-c2nn3ccccc3c2-c2ccnc(Nc3cccc(C(F)(F)F)c3)n2)c1)c1c(F)cccc1F [GSK292658],%Inh,[1],0%
same,%Inh,[2],0%
same,%Inh,[3],0%
same,%Inh,[4],0%
same,%Inh,[5],11%
same,%Inh,[6],2%
same,%Inh,[7],5%
same,%Inh,[8],20%
same,%Inh,[9],48%
same,%Inh,[10],20%
same,%Inh,[11],0%
same,%Inh,[12],67%
same,%Inh,[13],31%
same,%Inh,[14],9%
same,%Inh,[15],5%
same,%Inh,[16],8%
same,%Inh,[17],0%
same,%Inh,[18],0%
same,%Inh,[19],0%
same,%Inh,[20],0%
Cc1ccc(C(=O)Nc2ccc(Nc3ccnc4cc(-c5nccs5)ccc34)cc2O)cc1.Cl [GW494702],%Inh,[1],6%
same,%Inh,[2],60%
same,%Inh,[3],20%
same,%Inh,[4],25%
same,%Inh,[5],29%
same,%Inh,[6],13%
same,%Inh,[7],6%
same,%Inh,[8],0%
same,%Inh,[9],52%
same,%Inh,[10],42%
same,%Inh,[11],15%
same,%Inh,[12],19%
same,%Inh,[13],4%
same,%Inh,[14],0%
same,%Inh,[15],3%
same,%Inh,[16],2%
same,%Inh,[17],18%
same,%Inh,[18],28%
same,%Inh,[19],0%
same,%Inh,[20],0%
COc1cc(Nc2nccc(-c3c(-c4cccc(NC(=O)c5c(F)cccc5F)c4)nn4ncccc34)n2)cc(OC)c1OC [GSK327238],%Inh,[1],55%
same,%Inh,[2],48%
same,%Inh,[3],0%
same,%Inh,[4],0%
same,%Inh,[5],54%
same,%Inh,[6],11%
same,%Inh,[7],19%
same,%Inh,[8],10%
same,%Inh,[9],93.6%
same,%Inh,[10],88%
same,%Inh,[11],0%
same,%Inh,[12],100%
same,%Inh,[13],14%
same,%Inh,[14],0%
same,%Inh,[15],30%
same,%Inh,[16],96.1%
same,%Inh,[17],11%
same,%Inh,[18],11%
same,%Inh,[19],10%
same,%Inh,[20],5%
CCS(=O)(=O)c1ccc(OC)c(Nc2nccc(-c3c(-c4cccc(NC(=O)c5c(F)cccc5F)c4)nn4ncccc34)n2)c1 [GSK326180],%Inh,[1],15%
same,%Inh,[2],0%
same,%Inh,[3],5%
same,%Inh,[4],0%
same,%Inh,[5],55%
same,%Inh,[6],23%
same,%Inh,[7],12%
same,%Inh,[8],0%
same,%Inh,[9],15%
same,%Inh,[10],0%
same,%Inh,[11],26%
same,%Inh,[12],0%
same,%Inh,[13],12%
same,%Inh,[14],0%
same,%Inh,[15],25%
same,%Inh,[16],16%
same,%Inh,[17],0%
same,%Inh,[18],0%
same,%Inh,[19],17%
same,%Inh,[20],5%
